# Assay results taken from PubChem BioAssay (NCATS).
# Records with an inconclusive call do not appear. The source made the active and inactive calls. Calls come from the whole dose curve; as a rule, active = well fitted inhibition curve with a large enough effect; inconclusive = small, poorly fitted or top-dose-only effect; inactive = flat fitted curve, though single readings scatter.
# Target: Aldehyde dehydrogenase, mitochondrial (Homo sapiens) (UniProt P05091)
# Experiment: qHTS for Inhibitors of the Aldehyde Dehydrogenase Family (ALDH2) Primary screen (AID 2061308);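 note: plate controls were vehicle for no effect and reference inhibitor for full effect; nearly all actives have a fitted effect of over 55% in size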
# Conditions: ALDH2 enzyme inhibition qHTS, 1536-well; series mostly up to 56 µM; activity change, negative = inhibition: at the top concentration
SMILES,"activity change, negative = inhibition",Potency
Cc1cc2c(s1)c1cnn(Cc3ccc(C(C)C)cc3)c(=O)c1n2C,12.6% (inactive),
Cc1ccc(OCCn2c(CCNC(=O)C(C)(C)C)nc3ccccc32)cc1,1.83% (inactive),
O=C(OCC#CCSc1nnc(-c2cccc3ccccc23)o1)c1cccc(F)c1,-14.2% (inactive),
CC1(C)CC(=O)C2=C(C1)NC(Nc1nc3ccccc3o1)=NC21CCCC1,-15.1% (inactive),
CC1=C(C(=O)Nc2ccccc2Cl)C(c2ccccc2Br)N=C(Nc2nc3ccccc3o2)N1 (stereo not given),-19.4% (inactive),
O=C([C@H](Cc1ccc(O[S+](=O)([O-])c2cccc3cnccc23)cc1)N[S+](=O)([O-])c1cccnc1)N1CCN(c2ccccc2)CC1,-15.4% (inactive),
COc1cccc(-c2ccc(-c3nc4ccccc4c(=O)[nH]3)o2)c1,-12.6% (inactive),
COC(=O)C1=CO[C@@H](O[C@@H]2O[C@H](CO)[C@@H](O)[C@H](O)[C@H]2O)C2C1C(=O)C[C@H]2C (stereo not given in full),6.32% (inactive),
O=[S+]([O-])(c1ccc2c(c1)OCCO2)N1CCN([S+](=O)([O-])c2c(Cl)cc(Cl)cc2Br)CC1,-0.912% (inactive),
COc1cc(O)c(C(CC(=O)N2CCC(Cc3ccccc3)CC2)c2ccc3c(c2)OCO3)c(OC)c1 (stereo not given),-27.3% [at 114 µM] (inactive),
Cc1csc(CNc2ncnc3ccc(-c4ccc5c(ccn5C)c4)cc23)c1,4.33% (inactive),
Cc1cccc(-c2ccc3ncnc(NCc4cc(C)cs4)c3c2)c1,4.36% (inactive),
CN(C)c1cccc(-c2nccc(N3CCC(C(N)=O)CC3)n2)c1,21% (inactive),
Cc1cnc(-c2ccccc2C(C)C)nc1NCc1ccc(-c2nn[nH]n2)cc1,14.7% (inactive),
NC(=O)c1cccc(-c2noc(-c3ccccc3F)n2)c1,1.56% (inactive),
C=CCSc1nnc(-c2cccc3ccccc23)o1,4.65% (inactive),
O=C(Nc1ccc([S+](=O)([O-])Nc2nccs2)cc1)C1CCNCC1,-1.49% (inactive),
CC(=O)Nc1sc2c(c1-c1nc3ccccc3s1)CC(C)NC2 (stereo not given),-14.5% (inactive),
O=C(OCC#CCSc1nnc(-c2cccc3ccccc23)o1)c1ccc(C(F)(F)F)cc1,2.5% (inactive),
Cc1noc(C)c1-c1ccc2ncnc(NCc3ccc(-c4ccccc4)cc3)c2c1,6.05% (inactive),

SMILES,"activity change, negative = inhibition",Potency
O=C1CCc2cc(S(=O)(=O)Nc3ccc(F)c(Cl)c3)c(F)cc2N1,,inactive
Oc1ccc(CNCc2ccccc2F)c2cccnc12,3.21% (inactive),
Cc1cc(NC(=O)c2ccc(C)c(Nc3nccc(-c4cccnc4)n3)c2)cc(-n2cnc(C)c2)c1,-2.26% (inactive),
CC(=O)O[C@@H]1c2c3c(cc(O)c2C(=O)O[C@@H]1C)O[C@@]1(C)[C@@H](O)C[C@H]2C(C)(C)C(=O)C=C[C@]2(C)[C@@H]1C3,-4% [at 28 µM] (inactive),
NCCCC[C@H](N)C(=O)Nc1ccc(Cl)cc1C(=O)c1ccc[nH]1,-17.9% (inactive),
Cc1ccc(Nc2nc(-c3ccncc3)nc3ccccc23)cc1F,-11.3% (inactive),
c1ccc2sc(-c3csc4c3CCNC4)nc2c1,6.72% (inactive),
O=S1(=O)N=C(Oc2cccc(Br)c2)c2ccccc21,-8.49% (inactive),
COc1cccc(-c2ccc3ncnc(NCc4cccs4)c3c2)c1,-0.88% (inactive),
O=S(=O)(NCC1CCC(NS(=O)(=O)c2c(F)cccc2F)CC1)c1ccc2c(c1)OCCO2 (stereo not given),11.3% (inactive),
COc1ccc(N2C(=O)c3ccccc3C2=O)cc1,2.21% (inactive),
CCC(=O)NC(c1cccs1)c1cc(Br)c2cccnc2c1O (stereo not given),3.91% (inactive),
Cc1ccc(OCCn2c(CCNC(=O)c3cc([N+](=O)[O-])ccc3[N+](=O)[O-])nc3ccccc32)cc1,-10.4% (inactive),
COc1cc(C2CC(=O)Nc3c2cc(Br)c2ccccc32)cc(OC)c1OC (stereo not given),-2.19% (inactive),
CC(C)c1ccccc1-c1ncc(F)c(NCC2CCN(c3cnccn3)C2)n1 (stereo not given),-19.8% (inactive),
O=C(Nc1ccc2c(c1)OCCO2)c1ccc(-c2nc3ccccc3[nH]2)cc1,0.675% (inactive),
CC(=O)O[C@@H]1CC(C)=C2[C@H]1[C@H](C)CC[C@H]2/C=C(\C)C(=O)O,-12.2% (inactive),
NC(=O)C1CCN(c2nc(-c3ccccc3Br)cs2)CC1,9.75% (inactive),
CC(O)c1ccc(-c2ccc3ncnc(NCCc4cnc[nH]4)c3c2)o1 (stereo not given),-14.9% (inactive),
C=C(C)C(=O)O[C@H]1CC2=CC(C/C(C)=C\[C@H]3OC(=O)C(=C)[C@H]13)OC2=O (stereo not given in full),12.9% (inactive),
